This is one part of a sample in which hits are shown more often than they occur.
LASV entry inh – inhibitors of Lassa virus binding or cell entry | 300,000 tested, 1.2% active | Lassa virus pseudotype entry inhibition, cell reporter | Potency, µM (titrated, usually from 37.9 µM), without a hit: top-dose activity change, negative = inhibition, most hits filed as inhibitors | AID 540256; calls by dose curve; tested in HEK293 cells; also: potency is read from the fitted curve at half-maximal effect; % is scaled to controls: 0 for no effect and ±100 for the full control effect; nearly all actives have a fitted effect of over 50% in size
CHX counter – affects cycloheximide protein synthesis inhibition readout, counter-screen; cell reporter, cycloheximide protein synthesis inhibition counterscreen; max response, %; 300,000 tested, 12% active; AID 2314; in the data active = max response mostly above about 13%, no sharp cut-off; inactive = mostly below about 14%; also: read at 38.3 µM for the half of the compounds with a filed dose; 0% is about no effect
Shiga toxin inh – inhibitors of Shiga toxin in Vero cells; Vero cells, Shiga toxin protein synthesis inhibition reporter; inhibition, % at 38.7 µM; 290,000 tested, 9.2% active; AID 2315; in the data active = inhibition mostly above about 28%, no sharp cut-off; inactive = mostly below about 43%; also: 0% is about no effect
MARV entry inh – inhibitors of Marburg virus binding or cell entry; Marburg virus pseudotyped entry inhibition, cell reporter; Potency, µM (doses to about 37.8 µM), for inactives: top-dose activity change, negative = inhibition, most hits filed as inhibitors; 300,000 tested, 1.8% active; AID 540276; calls by dose curve; tested in HEK293 cells; also: potency is read from the fitted curve at half-maximal effect; % is scaled to controls: 0 for no effect and ±100 for the full control effect
AMA1-RON2 inh – disrupts binding of P. falciparum AMA1 to RON2 | AlphaScreen AMA1-biotinylated RON2 peptide binding | Potency, µM (titrated, usually from 58.2 µM), for the others: at the top dose activity change, negative = inhibition, actives largely listed as inhibitors | 360,000 tested, 0.2% active | AID 720542; active = well fitted inhibition curve with a large enough effect; inconclusive = small, poorly fitted or top-dose-only effect; inactive = no such curve, though single readings can be large or run the other way;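 also: potency is read from the fitted curve at half-maximal effect; 0% = vehicle wells and -100% = peptide control; nearly all actives have a fitted effect of over 45% in size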
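AMA1 (3D7) with his tag at 25 nM final met compounds first, then biotinylated RON2 peptide at 25 nM; detection used donor plus acceptor beads, 10 µg/mL apiece, read by AlphaScreen after 30 min at room temperature.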
An asterisk follows results filed as active; ? = inconclusive; / = no result given; + = active, no number; [ ] = dose if it differs, or a comment.

SMILES	LASV entry inh	CHX counter	Shiga toxin inh	MARV entry inh	AMA1-RON2 inh
COc1ccccc1-c1cnc(C(O)c2ccc(F)cc2C)[nH]1 (centres undefined)	/	/	/	/	4.6%
CCOc1cc(C2Nc3ccccc3C(=O)N2c2ccccc2)ccc1O (centres undefined)	4.0%	19.2*	43.2	?	-2.4%
Cc1c(C)n(CCc2ccccc2)c2ncnc(NCCO)c12	/	52.3*	67.9*	/	-13.8%
COc1ccc(CNCc2c(C(=O)O)c(C)n(Cc3ccccc3C)c2C)cc1OC	-4.9%[46.1 µM]	/	/	-16.0%[46.1 µM]	/
Cc1ccc(N=C2NC(=O)/C(=C\c3ccco3)S2)cc1	?	28.3*	45.9*	7.1%	-4.2%
Nc1nnc(-c2ccc(Cl)cc2)s1	19.6%	23.1	66.3	6.6%	7.0%
CN(C)c1ccc(NC(=O)c2cccc(N3C(=O)C4C5C=CC(C5)C4C3=O)c2)cc1 (centres undefined)	8.2%	62.0*	144.3	0.3%	-3.0%
CC(C(=O)N(C)C1CCCCC1)N1CCC(C(N)=O)CC1 (centres undefined)	0.1%[46.1 µM]	-3.9	3.6	?	-5.1%
C/C(=N\NC(=O)c1ccccc1O)c1ccc(NC(=O)Cc2ccccc2)cc1	-1.4%	28.9*	41.4*	-20.8%	-11.9%
COc1cc2cc(CNc3ccc(C)cc3)c(=O)n(CC(=O)Nc3ccc(F)cc3F)c2cc1OC	29.1%[46.1 µM]	/	/	/	/
Cc1nn(-c2ccc(Cl)cc2)c2nc(-c3cccnc3)cc(C(F)(F)F)c12	-5.2%[46.1 µM]	/	/	-1.7%[46.1 µM]	/
COc1ccc(C(=O)NCc2ccncc2)cc1OC	16.6%	-0.5	12.4	?	-0.1%
CC(Cc1ccccc1)C(=O)Nc1ccc(Br)cc1 (centres undefined)	/	36.2*	99.8*	/	5.1%
O=C(Oc1cccc(/C=N/Nc2nc(N3CCOCC3)nc(N3CCOCC3)n2)c1)c1ccco1	0.3%	-4.4	-1.9	?	-15.0%
Cc1cc(C)c(OCC(=O)NCC2COc3ccccc3O2)c(C)c1 (centres undefined)	-1.9%	/	/	3.55µM*	-15.3%
COC(=O)c1sc(NC(=O)c2cc3c(s2)CCCC3)nc1C	-22.0%	33.7*	26.4*	11.0%	10.4%
COc1ccc(-c2nc3ccc(NS(=O)(=O)c4ccc(Cl)cc4)cc3o2)cc1	-5.3%[46.1 µM]	/	/	1.6%[46.1 µM]	/
Cc1nc2c(cnn2-c2ccccc2Cl)c(=O)n1-c1ccc(C(C)C)cc1	9.2µM*	-2.6	-3.6	14.6µM*	0.9%
CCc1cccc(NC(=O)Nc2ccc3c(c2)OCO3)c1	-28.0%[46.1 µM]	28.7*	46.6*	?	?
Cn1cc(/C=C/C(=O)c2ccccc2)c2ccccc21	?	40.6*	73.8*	?	-21.6%
O=C1[C@H]2[C@@H]3[C@@H](O)[C@H](O)CC(=NOCc4ccccc4)[C@@H]3CC[C@H]2C(=O)N1C1CCCCC1	-8.1%[14.3 µM]	/	/	-13.6%[14.2 µM]	/
CC(C)CNC(=O)CSc1n[nH]c(=O)n1CCc1ccccc1	/	-0.4	-24.3	/	5.4%
CC(=O)c1ccc(NC(=O)COC(=O)c2ccccc2Sc2ccccc2C#N)cc1	?	15.2*	1.6	20.3%	-1.7%
COc1ccc(-n2cccc2C=O)cc1	-9.1%	-0.9	18.7	?	-16.9%
Cc1ccc(NCC(=O)N/N=C\C(Br)=C\c2ccccc2)cc1	?	8.6	-17.9	-9.9%	34.3%
SMILES	LASV entry inh	CHX counter	Shiga toxin inh	MARV entry inh	AMA1-RON2 inh
Cc1ccc2nc(NC(=O)c3ccc(NS(=O)(=O)c4cccs4)cc3)sc2c1	5.7%	29.0*	14.7	?	-0.6%
Cn1c(/C=C/c2ccccc2)nc2ccccc21	/	11.1	-13.1	/	3.3%
O=C(N/N=C/C(Br)=C/c1ccccc1)C(O)c1ccccc1 (centres undefined)	?	44.0*	74.1*	?	-1.1%
CCc1nn(CC(=O)Nc2ccc(C)c(F)c2)c(=O)c2cc3cc(C)ccc3n12	4.7%[46.1 µM]	/	/	?	/
Cc1nn(CC(O)CN2c3ccccc3Sc3ccccc32)c(C)c1Br (centres undefined)	?	5.9	14.6	11.2µM*	?
O=C(/C=C/c1ccccc1[N+](=O)[O-])NNC(=O)c1ccncc1	/	/	/	/	78.8%
COc1cccc(NC(=O)N2CCC(NC(=O)c3ccco3)CC2)c1	3.3%	-4.4	-6.9	-23.8%[46.1 µM]	-0.2%
CCc1ccc(NC(=O)C(=S)NC2CCCCC2)cc1	?	23.1*	57.4*	?	26.2%
O=C(CSc1ccccn1)Nc1nc2ccccc2s1	4.9%	27.8*	19.0	?	-1.4%
CCOC(=O)c1ccc(NC(=O)CN2C(=O)c3cccnc3Sc3ccccc32)cc1	-19.3%[46.1 µM]	/	/	/	/
Cc1noc(NS(=O)(=O)c2ccc(N/C=C\C(=O)c3ccc(F)cc3)cc2)c1C	17.9%	61.0*	90.0*	-4.9%[46.1 µM]	-17.9%
CC1CCc2c(sc(NC(=O)CN3CCN(C(=O)c4ccco4)CC3)c2C#N)C1 (centres undefined)	-16.2%	-1.2	-14.1	-27.6%	-1.9%
O=C(/C=C1\C(=O)Nc2ccccc21)/C=C1\C(=O)Nc2ccccc21	/	14.9*	48.3	/	-15.9%
O=C(NNC1CC(=O)N(c2cccc(Cl)c2)C1=O)c1cccs1 (centres undefined)	?	11.2	38.8*	-3.1%	10.0%
CCc1nc2oc3ccccc3c(=O)c2cc1C(=O)OC	-7.2%	24.3*	51.0*	?	6.2%
CC(C)(C)c1ccc(O)c(O)c1	/	/	/	/	-2.9%
CC(=O)c1ccc(N2Cc3ccccc3/C2=N\C(=O)Nc2ccccc2)cc1	0.2%	27.5*	43.2	13.9%	-7.2%
CC1CN=C(Nc2ccc(F)c(Cl)c2)S1 (centres undefined)	5.3%[46.1 µM]	14.7	77.0*	-17.7%[46.1 µM]	0.1%
O=c1[nH]c(=O)n(C2OC(CO)C(O)C2O)cc1N1CCOCC1 (centres undefined)	-10.5%	/	/	5.9%	10.2%
Cc1ccc(-c2csc(Nc3ccccn3)n2)cc1	?	35.0*	/	2µM*	2.6%
CC(C)[C@H](NC(=O)c1cccc(S(=O)(=O)N2CCOCC2)c1)C(=O)Nc1nc2ccccc2s1	?	25.7*	+	?	-3.2%
CC1(C(=O)NS(=O)(=O)Cc2cccc(Cl)c2)CCN1C(=O)CCc1cccs1 (centres undefined)	/	/	/	/	14.3%
Cc1ccc(Nc2ccc(C(=O)NCCc3ccccc3)cn2)cc1	-18.3%	11.6*	15.0	10.9%	-3.3%
CCCOc1cccc(-c2nnc(N)s2)c1	-9.7%	22.5*	43.6*	?	-26.1%
CN1CCN(c2nc(-c3cccs3)cs2)CC1	15.3%	27.1*	61.2	?	-11.9%
SMILES	LASV entry inh	CHX counter	Shiga toxin inh	MARV entry inh	AMA1-RON2 inh
O=C(N/N=C/c1cccs1)c1cc(-c2cccc3ccccc23)n[nH]1	/	46.5*	-25.7	5.0%	47.2%
Cc1ccc(/C=N/NC(=O)c2ccncc2)s1	7.4%[46.1 µM]	14.8	19.6	23.0%[46.1 µM]	21.7%
COc1ccc(-c2cc(C(=O)OCC(=O)Nc3cc(C)on3)c3ccccc3n2)cc1OC	-7.3%	-1.4	-7.0	1.4%	18.2%
COc1cc(/C=N\Nc2nc3ccccc3o2)cc(OC)c1OC	?	40.5*	110.4*	-0.4%	10.2%
CN(C)CCN(C(=O)c1ccc(S(=O)(=O)N2CCCC2)cc1)c1nc2ccc(Br)cc2s1	27.6%[46.1 µM]	29.9*	56.5*	-46.5%[46.1 µM]	-4.5%
CSc1nc2ncc(C#N)cn2n1	?	0.9	10.5	1.9%[46.1 µM]	2.0%
NC(c1cccc(F)c1)c1nc(-c2ccc(Cl)cc2)cs1 (centres undefined)	/	/	/	/	14.1%
